Experimental data reported in PubChem BioAssay (NCATS).
“And” between values parts separate entries of the source, which are not always exact repeats. Equal values may be shown once. Results filed as inconclusive are left out. The source made the active and inactive calls. Unless noted, calls come from the whole dose curve; as a rule, active = well fitted curve in the direction sought with a large enough effect; inconclusive = small, poorly fitted or top-dose-only effect, or another doubt; inactive = no such curve, though single readings can be large; an effect the other way counts as inactive or inconclusive.

Columns and labels:
[1] = Primary qHTS for inhibitors of La Crosse Virus (LACV) - induced cell death in SH-SY5Y cells (AID 1508616);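 note: top concentration of the series differs between compounds; 0% = infected DMSO wells and 100% = uninfected DMSO wells; higher means more rescue of cells from virus-induced death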
Procedure, shortened: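 Cytopathicity rescue screen: compounds pinned onto SH-SY5Y cells, which are then infected with LACV (MOI 0.01) and held 6 days at 37C. Percent activity is scaled between infected DMSO control and uninfected DMSO control.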

[2] = molecular target: Calcium and integrin-binding protein 1 (Homo sapiens) (UniProt Q99828); test: Primary qHTS for Identification of Calcium Integrin Binding Protein 1 (CIB1) Competitor (AID 1508620);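 note: GST tagged CIB1 binding a fluorescein labelled alphaIIb integrin peptide tracer; top concentration of the series differs between compounds; % is set by controls: 0 for no effect and ±100 for the full control effect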
Procedure, shortened: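 Fluorescence polarization competition: GST-tagged CIB1 (1 uM final) preincubated with compound 15 min at room temperature, then FITC-labelled alphaIIb peptide (100 nM final) added. After 15 min at room temperature, polarization read at Ex 480/Em 540.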

[3] = molecular target: Cytochrome P450 2D6 (Homo sapiens) (UniProt P10635); test: Cytochrome P450 family 2 subfamily D member 6 (CYP2D6) small molecule antagonists: luciferase biochemical (cell-free) qHTS assay (AID 1645840; active = well fitted curve in the direction sought with a large enough effect in the repeat runs; an effect the other way counts as inactive or inconclusive; note: nearly all actives have a fitted effect of over 55% in size; note: potency is the fitted concentration of half-maximal effect)
Procedure, shortened: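 P450-Glo CYP2D6 system: proluciferin substrate converted by enzyme to luciferin, read by luminescence proportional to activity. Enzyme-substrate mix with compound 10 min at room temperature, then NADPH regeneration 1 h before detection reagent.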

[4] = molecular target: Cytochrome P450 2C9 (Homo sapiens) (UniProt P11712); test: Cytochrome P450 family 2 subfamily C member 9 (CYP2C9) small molecule antagonists: luciferase biochemical (cell-free) qHTS assay (AID 1645842; active = well fitted curve in the direction sought with a large enough effect in the repeat runs; an effect the other way counts as inactive or inconclusive; note: nearly all actives have a fitted effect of over 55% in size; note: potency is the fitted concentration of half-maximal effect)
Procedure, shortened: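 P450-Glo CYP2C9 system: proluciferin substrate with enzyme in mix containing 0.4% BSA, 10 min at room temperature, then NADPH regeneration solution added and incubated 1 h at 37C. Detection reagent stopped reaction; luminescence read after 20 min as RLU.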

[5] = Primary qHTS for inhibitors of nuclear receptor binding SET domain protein 2 (NSD2) in an isogenic RCH-ACV NSD2 p.E1099K mutant (9B) (AID 1645876); note: nearly all actives have a fitted effect of over 70% in size; note: potency is the fitted concentration of half-maximal effect
[6] = Primary qHTS for inhibitors of nuclear receptor binding SET domain protein 2 (NSD2) in an RCH-ACV wild type WT cells (2C) (AID 1645877); note: nearly all actives have a fitted effect of over 70% in size; note: potency is the fitted concentration of half-maximal effect
[7] = Primary qHTS for small molecule stabilizers of the endoplasmic reticulum resident proteome: Secreted ER Calcium Modulated Protein (SERCaMP) assay (AID 1508630); note: % is set by controls: 0 for no effect and ±100 for the full control effect
Procedure, shortened: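 The SH-SY5Y reporter protocol was run at 3 concentrations up to 38.3 uM (primary) or 11 concentrations (follow-up): 16 h compound, 100 nM thapsigargin for 4 h, then extracellular luciferase luminescence.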

[8] = A High-Content qHTS Against Drug Library for the Identification of Small Molecules that Inhibit DYT1 Early Onset Primary Dystonia-Associated Cell Pathology (AID 1645839; calls by dose curve; note: potency is the fitted concentration of half-maximal effect)
Procedure, shortened: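 Cells were seeded and left for 24 h, then dosed with compound alongside tetracycline induction of mutant EGFP-TorsinA. They were incubated for 48 h, fixed in 4% paraformaldehyde, permeabilized and imaged for mislocalization (%pathology) and cell count.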

[9] = molecular target: N-terminal Xaa-Pro-Lys N-methyltransferase 1 (Homo sapiens) (UniProt Q9BV86); test: Confirmatory qHTS for Inhibitors of N-terminal methyltransferase 1 (NTMT1): MTaseGlo Assay (AID 1645874); note: nearly all actives have a fitted effect of over 65% in size; note: potency is the fitted concentration of half-maximal effect
Procedure, shortened: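 Inhibition was derived from luminescence after SAH-to-ATP conversion, scaled between no-enzyme and DMSO wells, then fitted by 4-parameter Hill. Conditions: 125 nM NTMT1, 100 uM SAM, 1 uM SPKRIA, 30 min RT.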

[10] = Counterscreen qHTS for small molecule stabilizers of the endoplasmic reticulum resident proteome: GLuc-NoTag assay (AID 1508627); note: potency is the fitted concentration of half-maximal effect
Procedure, shortened: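 Counterscreen line: SH-SY5Y-GLuc-NoTag. Seed, 5 h; compound, 19 h; thapsigargin 100 nM, 4 h; 37C/5% CO2. Readout: secreted GLuc luminescence, coelenterazine 0.07x final, no lysis.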

[11] = Cell Viability qHTS for small molecule stabilizers of the endoplasmic reticulum resident proteome (AID 1508629); settings: cell viability counter-screen, 100 nM thapsigargin for final 4 h;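 note: compound exposure about 46 h in total before the viability read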; note: potency is the fitted concentration of half-maximal effect;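 for max response: human SH-SY5Y neuroblastoma cells carrying the GLuc-SERCaMP reporter; % is set by controls: 0 for no effect and ±100 for the full control effect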
[12] = Confirmatory qHTS for small molecule stabilizers of the endoplasmic reticulum resident proteome: Secreted ER Calcium Modulated Protein (SERCaMP) assay (AID 1508628); note: series mostly up to about 76 µM; % is set by controls: 0 for no effect and ±100 for the full control effect; nearly all actives have a fitted effect of over 40% in size
Procedure, shortened: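 GLuc-SERCaMP-expressing SH-SY5Y cells, pretreated 16 h with compound, are challenged with thapsigargin to empty ER calcium stores; after 4 h, coelenterazine is added directly to the medium and luminescence is imaged.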

Chain of Cytochrome P450 2D6 (Homo sapiens) (P10635 whole entry, looked up): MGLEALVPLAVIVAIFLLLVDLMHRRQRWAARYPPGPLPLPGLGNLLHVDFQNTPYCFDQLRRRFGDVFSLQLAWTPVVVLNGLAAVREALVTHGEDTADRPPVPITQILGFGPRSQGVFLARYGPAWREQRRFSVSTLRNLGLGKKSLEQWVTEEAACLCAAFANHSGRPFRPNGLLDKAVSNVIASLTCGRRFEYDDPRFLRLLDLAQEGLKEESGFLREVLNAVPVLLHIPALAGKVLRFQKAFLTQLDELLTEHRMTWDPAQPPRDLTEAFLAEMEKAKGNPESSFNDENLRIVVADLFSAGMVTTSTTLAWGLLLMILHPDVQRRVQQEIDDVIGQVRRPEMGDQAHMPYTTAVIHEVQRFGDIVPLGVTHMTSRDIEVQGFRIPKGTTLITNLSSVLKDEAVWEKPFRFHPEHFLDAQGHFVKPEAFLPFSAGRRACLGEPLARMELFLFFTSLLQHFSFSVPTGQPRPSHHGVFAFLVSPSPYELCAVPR
Chain of Calcium and integrin-binding protein 1 (Homo sapiens) (Q99828 whole entry, looked up): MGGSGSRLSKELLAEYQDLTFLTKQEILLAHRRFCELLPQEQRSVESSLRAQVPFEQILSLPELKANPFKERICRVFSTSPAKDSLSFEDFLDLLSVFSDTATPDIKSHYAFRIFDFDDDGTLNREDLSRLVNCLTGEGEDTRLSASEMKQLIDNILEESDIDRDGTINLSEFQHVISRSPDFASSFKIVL
Chain of Cytochrome P450 2C9 (Homo sapiens) (P11712 whole entry, looked up): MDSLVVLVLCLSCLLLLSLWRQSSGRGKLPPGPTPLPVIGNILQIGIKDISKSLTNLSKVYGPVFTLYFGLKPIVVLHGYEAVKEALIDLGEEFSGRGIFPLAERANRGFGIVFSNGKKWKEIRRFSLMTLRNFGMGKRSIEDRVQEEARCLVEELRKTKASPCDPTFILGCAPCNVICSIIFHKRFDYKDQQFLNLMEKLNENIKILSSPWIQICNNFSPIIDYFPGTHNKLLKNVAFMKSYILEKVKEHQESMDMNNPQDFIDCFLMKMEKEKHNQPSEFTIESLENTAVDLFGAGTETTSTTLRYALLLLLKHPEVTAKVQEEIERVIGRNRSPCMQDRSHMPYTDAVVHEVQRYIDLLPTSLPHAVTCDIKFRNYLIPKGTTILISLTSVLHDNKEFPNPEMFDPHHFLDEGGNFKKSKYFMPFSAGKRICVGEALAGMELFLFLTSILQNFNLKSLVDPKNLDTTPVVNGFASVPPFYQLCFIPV
Chain of N-terminal Xaa-Pro-Lys N-methyltransferase 1 (Homo sapiens) (Q9BV86 whole entry, looked up): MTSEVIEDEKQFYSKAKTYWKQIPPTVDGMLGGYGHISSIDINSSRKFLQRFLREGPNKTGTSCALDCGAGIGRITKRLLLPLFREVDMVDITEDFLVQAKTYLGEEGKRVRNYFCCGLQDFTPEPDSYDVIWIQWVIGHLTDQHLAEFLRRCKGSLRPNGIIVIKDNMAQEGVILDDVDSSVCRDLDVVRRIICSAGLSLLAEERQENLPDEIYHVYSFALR

COC(=O)C1=C(C)NC(C)=C(C(=O)OCCc2ccc(N3CCN(C(c4ccccc4)c4ccccc4)CC3)cc2)C1c1cccc([N+](=O)[O-])c1 (configuration not stated)
active: Potency [4] 0.55 µM
inactive: outcome [1] | Potency [2] | Potency [3] | Potency [5] | Potency [6]

C[C@H]1C[C@@H]2[C@H]([C@@H](O)C[C@@]3(C)[C@H]2CC[C@]3(O)C(=O)CO)[C@@]2(C)C=CC(=O)C=C12
inactive: outcome [1] | Potency [7] | Potency [8] | Potency [5]
active: Potency [6] 26.6 nM and 74.2 nM

CCOC(=O)C1=C(C)NC(C)=C(C(=O)OCC)C1c1ccccc1/C=C/C(=O)OC(C)(C)C
inactive: outcome [1] | Potency [2]
active: Potency [4] 0.49 µM | Potency [5] 21.1 µM | Potency [6] 16.8 µM

CCCCC/C=C\C/C=C\CCCCCCCC(=O)NC(C)c1ccccc1 (configuration not stated)
active: Potency [4] 1.55 µM | Potency [6] 16.8 µM
inactive: outcome [1] | Potency [2]

O=C1OC2(c3ccccc31)c1cc(I)c(O)c(I)c1Oc1c2cc(I)c(O)c1I
active: Potency [3] 17.4 µM | Potency [4] 19.5 µM | Potency [9] 1.9 µM
inactive: outcome [1] | Potency [2]

CC(C)=CCC/C(C)=C/CC/C(C)=C/C(=O)OCC(=O)[C@@]1(O)CC[C@H]2[C@@H]3CCC4=CC(=O)C=C[C@]4(C)[C@H]3[C@@H](O)C[C@@]21C
active: Potency [4] 1.74 µM | Potency [6] 4.73 µM
inactive: outcome [1] | Potency [2] | Potency [3]

C[C@@H](C1=C(CCN(C)C)Cc2ccccc21)c1ccccn1
inactive: outcome [1] | Potency [2] | Potency [4] | Potency [5]
active: Potency [3] 11 µM

NCC(=O)O
inactive: outcome [1] | Potency [8]

O=C(O)CCCC[P+](c1ccccc1)(c1ccccc1)c1ccccc1
inactive: outcome [1] | Potency [7] | Potency [8] | Potency [3] | Potency [4] | Potency [5] | Potency [6]

Cc1cc2nc3ccc(=[N+](C)C)cc-3sc2cc1N
active: Potency [10] 35.5 µM | Potency [11] 7.94 µM | Potency [8] 7.08 µM | Potency [3] 0.431 µM | Potency [4] 1.08 µM | Potency [5] 1.33 µM | Potency [6] 1.06 µM
inactive: outcome [1]

OCc1c[nH]c2ccccc12
active: Potency [3] 25.2 µM | Potency [4] 7.31 µM | Potency [5] 24.3 µM | Potency [6] 24.3 µM
inactive: outcome [1] | Potency [2]

OCCCc1ccccc1
inactive: outcome [1] | Potency [7] | Potency [8] | Potency [3] | Potency [4] | Potency [5] | Potency [6]

Cc1oc(=O)oc1COC(=O)[C@@H]1N2C(=O)[C@@H](NC(=O)[C@H](N)c3ccccc3)[C@H]2SC1(C)C
inactive: outcome [1] | Potency [2] | Potency [3] | Potency [5] | Potency [6]

CCS(=O)(=O)c1ccc(OC)c(C(=O)OC)c1
inactive: outcome [1] | Potency [2] | Potency [3] | Potency [4] | Potency [5] | Potency [6]

N[C@@H](Cc1cc(I)c(O)c(I)c1)C(=O)O
inactive: outcome [1] | Potency [10] | Potency [12] | max response [11] 10.7% | Potency [7] | Potency [8] | Potency [5] | Potency [6]
active: Potency [4] 15.5 µM

O=C1NC2CCCCN2C12CCN(CCCN1c3ccccc3CCc3ccc(Cl)cc31)CC2 (configuration not stated)
active: Potency [5] 18.3 µM | Potency [6] 21.1 µM
inactive: outcome [1] | Potency [2]

CCCCCOc1ccccc1/C(=C\SC)n1ccnc1
active: Potency [3] 0.977 µM | Potency [4] 3.89 µM | Potency [5] 13.3 µM | Potency [6] 13.3 µM
inactive: outcome [1] | Potency [2]

CN1CCCN=C1/C=C/c1cccs1
inactive: outcome [1] | Potency [2] | Potency [9] | Potency [5] | Potency [6]

COC(=O)/C=C\C(=O)OC
inactive: outcome [1] | Potency [2] | Potency [3] | Potency [4] | Potency [5] | Potency [6]

C[C@@H](O[C@H]1OCCN(Cc2n[nH]c(=O)[nH]2)[C@H]1c1ccc(F)cc1)c1cc(C(F)(F)F)cc(C(F)(F)F)c1
inactive: outcome [1] | Potency [2]
active: Potency [3] 20.4 µM | Potency [4] 12.1 µM

CN(C)CCOC1=Cc2ccccc2Sc2ccc(Cl)cc21
active: Potency [3] 1.1 µM | Potency [6] 16.8 µM
inactive: outcome [1] | Potency [2] | Potency [4]

NS(=O)(=O)c1cc2c(cc1Cl)CN(C1CCCCC1)C2=O
inactive: outcome [1] | Potency [8] | Potency [3] | Potency [4] | Potency [5]

CCCCCCCCCCCCCC[N+](C)(C)C
inactive: outcome [1] | Potency [2] | Potency [4]
active: Potency [3] 3.09 µM | Potency [5] 0.237 µM | Potency [6] 0.266 µM

O=C1c2ccccc2CCc2ccccc21
inactive: outcome [1] | Potency [2] | Potency [3] | Potency [4] | Potency [5] | Potency [6]

CN1CC[C@H](c2c(O)cc(O)c3c(=O)cc(-c4ccccc4Cl)oc23)[C@H](O)C1
active: Potency [5] 0.0211 µM | Potency [6] 0.0106 µM
inactive: outcome [1] | Potency [7] | Potency [4]

Cc1ccc(CCn2c3c(c4cc(Cl)ccc42)CN(C)CC3)cn1
active: Potency [3] 2.19 µM
inactive: outcome [1] | Potency [2] | Potency [4]

CCCCCCOC(=O)NC(=N)c1ccc(NCc2nc3cc(C(=O)N(CCC(=O)OCC)c4ccccn4)ccc3n2C)cc1
active: Potency [4] 1.38 µM | Potency [5] 18.6 µM
inactive: outcome [1] | Potency [2]

CCCCCCCCCCCC[N+](C)(C)Cc1ccccc1
inactive: outcome [1] | Potency [7]
active: Potency [3] 0.195 µM | Potency [4] 15.5 µM | Potency [5] 0.473 µM | Potency [6] 0.473 µM

O=[N+]([O-])c1cncn1CCN1CCOCC1
inactive: outcome [1] | Potency [2] | Potency [3] | Potency [4] | Potency [5] | Potency [6]
